Results from PubChem BioAssay AID1159580 (chemical genetic matrix, 2015).
The campaign covered roughly 5,500 compounds. About 2,000 (36%) were called active. Another 18% or so got no clear call; they are omitted. Rule as the data show it: active = normalized growth mostly below about 0.91 (no sharp cut-off); inconclusive = no clear call, values can overlap the other calls; inactive = mostly above about 0.92. The list shows a part of the results.

Assay: chemical genetic growth profiling, strain panel (AID 1159580);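 also: tested at 20 µM; growth read once vehicle control cultures reached saturation at 30 °C; 1 = growth at the plate median or of vehicle wells; lower values mean less growth of the strain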
Conditions: S. cerevisiae deletion strains, growth OD
[1] = locus YDL101C, strain DUN1, active compounds read low
[2] = locus YHR030C, strain SLT2, active compounds read low

Measured: normalized growth

O=C(c1cccc([N+](=O)[O-])c1)c1cc2cc(Br)cc(Br)c2o1
inactive: locus YAL013W, strain DEP1, active compounds read low 0.993 | locus YBR229C, strain ROT2, active compounds read low 0.997 | [1] 1.01 | locus YDL134C, strain PPH21, active compounds read low 0.994 | locus YDR150W, strain NUM1, active compounds read low 0.952 | locus YEL061C, strain CIN8, active compounds read low 0.983 | locus YGR078C, strain PAC10, active compounds read low 0.989 | locus YGR229C, strain SMI1, active compounds read low 1 | [2] 0.837 | locus YHR087W, strain rtc3, active compounds read low 0.981 | locus YJR043C, strain POL32, active compounds read low 0.997 | locus YJR075W, strain HOC1, active compounds read low 0.975 | locus YKL190W, strain CNB1, active compounds read low 0.996 | locus YLR039C, strain RIC1, active compounds read low 0.954 | locus YLR058C, strain SHM2 (second series), active compounds read low 0.994 | locus YLR085C, strain ARP6, active compounds read low 0.847 | locus YLR262C, strain YPT6, active compounds read low 0.974 | locus YML094W, strain GIM5, active compounds read low 0.988 | locus YMR219W, strain ESC1, active compounds read low 0.994 | locus YMR263W, strain SAP30, active compounds read low 0.96 | locus YMR307W, strain GAS1, active compounds read low 0.864 | locus YNL153C, strain GIM3, active compounds read low 0.988 | locus YNL298W, strain CLA4 (second series), active compounds read low 0.948 | locus YNL322C, strain KRE1, active compounds read low 0.991 | locus YNR030W, strain Alg12, active compounds read low 0.953 | locus YOL006C, strain TOP1, active compounds read low 0.935 | locus YPL055C, strain LGE1, active compounds read low 0.974 | locus YPL241C, strain CIN2, active compounds read low 0.942 | locus YPR135W, strain CTF4, active compounds read low 0.964

CN1c2ccccc2C(C)(C)C12C=Cc1cc(O)ccc1O2 (stereo not given)
inactive: locus YAR019C, strain CDC15, active compounds read low 0.981 | locus YBL105C, strain PKC1, active compounds read low 0.981 | locus YBR135W, strain CKS1, active compounds read low 0.977 | locus YBR136W, strain MEC1, active compounds read low 0.981 | locus YBR160W, strain CDC28, active compounds read low 0.984 | locus YDL017W, strain CDC7, active compounds read low 0.974 | locus YDL028C, strain MPS1, active compounds read low 0.979 | [1] 0.975 | locus YDL108W, strain KIN28, active compounds read low 0.974 | locus YDL132W, strain cdc53, active compounds read low 0.977 | locus YDL214C, strain PRR2, active compounds read low 0.986 | locus YDR052C, strain DBF4, active compounds read low 0.982 | locus YDR054C, strain cdc34, active compounds read low 0.97 | locus YDR226W, strain ADK1, active compounds read low 0.972 | locus YDR477W, strain SNF1, active compounds read low 0.971 | locus YER123W, strain YCK3, active compounds read low 0.987 | locus YER133W, strain GLC7, active compounds read low 0.974 | locus YFL009W, strain cdc4, active compounds read low 0.968 | locus YFL029C, strain CAK1, active compounds read low 0.978 | locus YFR003C, strain YPI1, active compounds read low 0.976 | locus YFR019W, strain FAB1, active compounds read low 0.993 | locus YFR028C, strain CDC14, active compounds read low 0.976 | locus YGR040W, strain KSS1, active compounds read low 0.972 | locus YGR052W, strain FMP48, active compounds read low 1.01 | locus YGR092W, strain DBF2, active compounds read low 0.996 | [2] 0.897 | locus YHR079C, strain IRE1, active compounds read low 1.01 | locus YHR082C, strain KSP1, active compounds read low 1.06 | locus YHR205W, strain SCH9, active compounds read low 0.985 | locus YIL147C, strain SLN1, active compounds read low 0.978 | locus YJL095W, strain BCK1, active compounds read low 1.01 | locus YJL128C, strain PBS2, active compounds read low 0.942 | locus YJL157C, strain FAR1, active compounds read low 0.978 | locus YJR016C, strain ILV3, active compounds read low 0.968 | locus YJR066W, strain TOR1 (second series), active compounds read low 0.965 | locus YJR066W, strain TOR1, active compounds read low 1.08 | locus YKL048C, strain ELM1, active compounds read low 0.975 | locus YKL067W, strain YNK1, active compounds read low 0.975 | locus YKL101W, strain HSL1, active compounds read low 0.962 | locus YKL193C, strain SDS22, active compounds read low 0.973 | locus YKL203C, strain TOR2, active compounds read low 1.05 | locus YLR113W, strain HOG1, active compounds read low 0.891 | locus YLR133W, strain CKI1, active compounds read low 0.984 | locus YLR403W, strain SFP1, active compounds read low 1.01 | locus YML070W, strain DAK1, active compounds read low 0.978 | locus YMR001C, strain CDC5, active compounds read low 0.971 | locus YMR205C, strain PFK2 (second series), active compounds read low 0.991 | locus YMR277W, strain FCP1, active compounds read low 0.973 | locus YNL006W, strain LST8, active compounds read low 0.978 | locus YNL020C, strain ARK1, active compounds read low 0.982 | locus YNL161W, strain CBK1, active compounds read low 0.973 | locus YNL183C, strain NPR1, active compounds read low 1.08 | locus YNL207W, strain RIO2, active compounds read low 0.974 | locus YNL222W, strain SSU72, active compounds read low 0.986 | locus YNL307C, strain MCK1 (second series), active compounds read low 0.978 | locus YOL078W, strain AVO1, active compounds read low 0.975 | locus YOL136C, strain PFK27, active compounds read low 0.991 | locus YOR061W, strain CKA2, active compounds read low 0.993 | locus YOR119C, strain RIO1, active compounds read low 1.05 | locus YOR231W, strain MKK1, active compounds read low 1.02 | locus YOR329C, strain SCD5, active compounds read low 0.985 | locus YPL031C, strain PHO85, active compounds read low 0.962 | locus YPL153C, strain RAD53, active compounds read low 0.958 | locus YPL204W, strain HRR25, active compounds read low 0.943 | locus YPL209C, strain IPL1, active compounds read low 0.974 | locus YPL256C, strain CLN2, active compounds read low 0.899 | locus YPR025C, strain CCL1, active compounds read low 0.993 | locus YPR106W, strain ISR1, active compounds read low 0.984 | locus YPR111W, strain DBF20, active compounds read low 0.977 | strain NNK1, active compounds read low 0.989 | strain TSCII, active compounds read low 0.978
